Compounds with a hit are over-represented: about 12% of the library has one in this group of screens.
WT yeast gro inh: growth inhibition of WT strain, primary screen, mitochondrial fusion inhibitor project, WT and mutant strains, chemical genetic; inhibition, % at 10 µM; mitochondrial fusion phenotypic screen; 190,000 compounds, 2.1% hits; AID 1362, 2008; in the data active = inhibition above about 58%; tested in S. cerevisiae
Cl transport mod: KCC2 cotransporter modulators, thallium flux, primary screen, cell-based, HEK293 KCC2, FluoZin-2 fluorescence, MLSMR; Solute carrier family 12 member 5 (Homo sapiens), Q9H2X9; KCC2 cells, thallium flux FluoZin-2 fluorescence; B-score of Tl+ flux slope (higher = more flux/activation; lower = inhibition) at 10 µM; 190,000 compounds, 2.2% hits;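 active = thallium flux slope and its plate-corrected score both differing from the plate sample mean at a set confidence after two filtering rounds, in either direction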;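 note: slope of fluorescence scaled to starting intensity during 10 to 20 s after thallium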
Target sequence (Q9H2X9 whole entry, looked up): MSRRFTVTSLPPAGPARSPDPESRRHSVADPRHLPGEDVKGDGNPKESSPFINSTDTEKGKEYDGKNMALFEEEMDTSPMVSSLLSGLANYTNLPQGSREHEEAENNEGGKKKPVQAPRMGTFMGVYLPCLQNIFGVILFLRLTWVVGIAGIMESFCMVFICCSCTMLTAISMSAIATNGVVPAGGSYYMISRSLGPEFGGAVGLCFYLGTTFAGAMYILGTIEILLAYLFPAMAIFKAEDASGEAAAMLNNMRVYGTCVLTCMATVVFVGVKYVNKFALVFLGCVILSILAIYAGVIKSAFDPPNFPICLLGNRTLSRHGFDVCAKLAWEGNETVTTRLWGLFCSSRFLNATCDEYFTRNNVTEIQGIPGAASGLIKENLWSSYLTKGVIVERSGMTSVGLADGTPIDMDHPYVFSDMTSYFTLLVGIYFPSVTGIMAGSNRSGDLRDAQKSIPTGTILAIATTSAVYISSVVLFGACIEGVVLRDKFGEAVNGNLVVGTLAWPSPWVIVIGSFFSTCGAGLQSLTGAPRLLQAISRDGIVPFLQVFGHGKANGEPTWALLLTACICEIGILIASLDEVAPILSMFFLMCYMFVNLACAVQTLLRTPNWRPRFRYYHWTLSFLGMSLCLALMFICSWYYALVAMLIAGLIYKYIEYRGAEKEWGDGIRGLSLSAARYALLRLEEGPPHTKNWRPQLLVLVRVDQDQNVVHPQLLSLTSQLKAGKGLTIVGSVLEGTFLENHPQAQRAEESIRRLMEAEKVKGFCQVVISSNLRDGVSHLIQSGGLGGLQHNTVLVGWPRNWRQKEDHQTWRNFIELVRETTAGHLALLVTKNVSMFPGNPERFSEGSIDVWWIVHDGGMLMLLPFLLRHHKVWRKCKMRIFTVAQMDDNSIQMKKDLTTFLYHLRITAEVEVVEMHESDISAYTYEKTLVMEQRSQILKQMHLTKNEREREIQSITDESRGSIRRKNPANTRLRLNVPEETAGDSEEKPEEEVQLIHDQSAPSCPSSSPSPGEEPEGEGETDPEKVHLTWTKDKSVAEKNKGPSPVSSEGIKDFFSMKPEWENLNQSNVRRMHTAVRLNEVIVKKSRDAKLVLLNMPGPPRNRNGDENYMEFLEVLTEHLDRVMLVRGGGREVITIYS
Insulin prom inh: inhibitors of insulin promoter-driven GFP, primary screen, imaging, TRM-6 cells (human fetal islet line), eGFP reporter, cell count; 130,000 compounds, 0.9% hits; inhibition, % at 2 µM; AID 1273, 2008; reporter expression induced with tamoxifen;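 active = inhibition above the mean plus 3 SD, with well images judged a real hit on visual review, cut at about 60% in these data, passing the limit was not always enough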
Insulin prom up: insulin promoter activators in MIN6 cells, imaging, high-content screening, mouse beta cells; MIN6 insulin promoter-GFP reporter; hits give high values; z-score at 5 µM; 190,000 compounds, 0.3% hits; AID 1625, 2009;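 active = z-score above 3 at 5 µM with at least 500 cells counted in the well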
ROMK mod: ROMK potassium channel modulators, primary screen, cell-based, thallium flux, MLSMR library; ATP-sensitive inward rectifier potassium channel 1 (Homo sapiens), P48048; Tet-inducible ROMK, thallium flux fluorescence; actives lie on both sides; B-score at 10 µM; 130,000 compounds, 2% hits; AID 1918, 2009;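 active = signal ratio slope over the read window, or its plate-corrected B-score, at least 3 SD from the plate mean, either direction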;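 note: B-score of the F/F0 ratio slope over 7 to 12 s after thallium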
L major viab: Leishmania major promastigote growth inhibition, primary screen | AID 1063, 2008 | Leishmania major promastigotes, resazurin fluorescence viability | inhibition, % at 10 µM | 200,000 compounds, 9% hits; in the data active = inhibition above about 50%;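 note: promastigotes grown with compound for 44 hours at 28 °C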
Numbers without * were called inactive; ? = inconclusive; . = no result shown.

SMILES | WT yeast gro inh | Cl transport mod | Insulin prom inh | Insulin prom up | ROMK mod | L major viab
C=CCn1c(=O)/c(=C/c2ccc(F)cc2)s/c1=C(\C#N)c1nnc2n1CCCCC2 | -2 | -0.57 | . | -1.2 | . | 61*
COc1ccccc1NC(=S)N1CCN(Cc2ccccc2)CC1 | -6 | -0.0029 | 42 | 0.85 | -0.11 | 83*
COc1ccccc1CCNC(=O)/C(=C/c1cccnc1)NC(=O)c1ccccc1 | 10 | 0.57 | . | . | 1.9 | 9
CC(=O)c1ccc(N=C2SCCCN2C(=O)C2CCCC2)cc1 | -4 | -0.022 | 55 | -0.21 | 0.12 | 64*
CN(C)/N=C/c1cc([N+](=O)[O-])ccc1O | -3 | -0.27 | . | 0.11 | -0.68 | -6
O=C(CSc1nnc(-c2cc3ccccc3cc2O)n1Cc1ccco1)c1ccc(F)cc1 | 30 | -0.17 | 6 | 0.41 | 0.37 | 30
Cc1cc(C(=O)Nc2cccc3cccnc23)ccc1[N+](=O)[O-] | -29 | 0.64 | . | -0.9 | 1 | -5
CCCCCc1ccc(-c2nnc(N)s2)cc1 | 15 | . | -12 | -0.13 | -0.35 | -7
CNc1ccc(/C=C2\COc3ccccc3C2=O)cc1[N+](=O)[O-] | -18 | 0.15 | 4 | 0.24 | 1.8 | 9
CC(=O)N1CCc2cc(Br)cc(S(=O)(=O)NCCCN3CCCC(C)C3)c21 (stereo not drawn) | -2 | 0.75 | 39 | -0.36 | . | 100*
COc1ccc2c(=O)c3c(=O)n(Cc4ccco4)c(-c4ccccc4)nc3oc2c1 | 11 | . | 14 | -0.3 | 0.02 | 62*
Nc1nc(CN2CCN(Cc3ccccc3)CC2)nc(Nc2ccccc2)n1 | 30 | 0.02 | 56 | . | . | 2
Cc1ccc(SCCC(=O)N2CCC(C)CC2)cc1 | -3 | 0.71 | 56 | . | 0.02 | 1
Cc1ccccc1Nc1c(-c2cccnc2)nc2cccc(C)n12 | 18 | -0.88 | . | . | -1.6 | 12
CCOc1ccc(S(=O)(=O)N(C)c2ccc(OCC(=O)NCC3CCCO3)cc2)cc1 (stereo not drawn) | -4 | -0.54 | -27 | . | -0.082 | -5
O=C(COC(=O)c1cccc(S(=O)(=O)N2CCCC2)c1)NCc1ccccc1 | -1 | 0.18 | 25 | 0.16 | -0.11 | 1
COc1ccc(-c2ccc(SC)nn2)cc1 | 40 | . | . | 0.46 | . | 6
CC1Cc2ccccc2N1S(=O)(=O)c1cccs1 (stereo not drawn) | 13 | -0.54 | -67 | -6.7 | . | 90*
CCN1C(=O)/C(=C/c2nc3ccccc3c(=O)n2-c2ccccc2)c2ccccc21 | 4 | -1.4 | -17 | 0.84 | . | 71*
Cn1c(SCC(=O)c2c(N)n(C)c(=O)n(C)c2=O)nnc1-c1ccccc1F | 1 | 1.5 | 40 | -0.22 | -0.21 | 6
Cc1ccc2nc(NC(=O)CCCc3nc4ccccc4s3)sc2c1 | 31 | -0.2 | 23 | 0.06 | 0.25 | 91*
CC(=O)N/C(=C\c1ccccc1)C(=O)NCC(=O)O | -8 | 1.5 | . | -0.12 | . | -4
COc1ccc(CCn2nnnc2C(C(C)C)N2CCN(c3ncccn3)CC2)cc1OC (stereo not drawn) | 62* | -0.54 | -170 | ? | . | 7
CN1C(=O)c2ccc(C(=O)Nc3nccs3)cc2C1=O | -11 | 0.38 | . | -0.09 | -0.62 | 8
COc1cccc(C2C(C(=O)OCc3ccccc3)=C(C)Nc3ncnn32)c1OC (stereo not drawn) | 5 | . | . | -0.05 | . | 91*
SMILES | WT yeast gro inh | Cl transport mod | Insulin prom inh | Insulin prom up | ROMK mod | L major viab
CN(C)c1cc[n+](CC(=O)c2ccc(-c3ccccc3)cc2)cc1 | 73* | -1.9 | -18 | ? | 0 | 100*
CC1CCCC(NC(=O)NC(=O)CCl)C1C (stereo not drawn) | -12 | -1.3 | 23 | -0.69 | -1.6 | 99*
O=C(c1ccc(S(=O)(=O)c2ccc(F)cc2)c([N+](=O)[O-])c1)N1CCCCCC1 | 5 | -0.068 | 27 | -0.22 | -1.8 | 98*
c1csc(-c2nc3c4ccccc4c4ccccc4c3[nH]2)c1 | 80* | 0.12 | 40 | . | . | 35
O=[N+]([O-])c1cccc(/C=N/Nc2nc(N3CCOCC3)nc(N3CCOCC3)n2)c1 | -4 | -0.25 | 34 | 0.53 | . | 73*
COc1ccc(C(=O)C(CN2CCCC2)c2ccccc2)cc1 (stereo not drawn) | 11 | . | . | -2 | -1.2 | 100*
CC(C)=NOCc1ccc(-c2cn([C@@H]3COC[C@H]3O)nn2)cc1 | -13 | -0.1 | -5 | 0.5 | -0.19 | -6
Cc1cccc(-n2c(-c3csc(C(C)C)c3)n[nH]c2=S)c1 | -12 | 7.6* | 40 | 0.26 | -0.035 | 39
CC(C)CNS(=O)(=O)c1ccc(S(=O)(=O)N2CCC3(CC2)OCCO3)cc1 | 0 | 0.84 | -50 | -0.4 | 0.28 | -2
CCOC(=O)Cn1cncc1-c1ccc([N+](=O)[O-])cc1 | -6 | 1.3 | 17 | 0.19 | 0.6 | -4
CCN(CC)CCCNC(=O)c1cc2c(Cl)nc3ccccc3c2s1 | 8 | 0.11 | . | -0.73 | -1.4 | 98*
C(=C\c1nc(N2CCCC2)c2ccccc2n1)/c1ccccc1 | 80 | 0.52 | . | -1.9 | . | 71*
COc1cc(C)c(C)cc1S(=O)(=O)N1CCN(Cc2ccc3c(c2)OCO3)CC1 | 16 | -0.64 | -57 | 0.82 | . | 60*
CC(=O)Nc1ccc(SCC(=O)c2cc(C)n(-c3ccccc3F)c2C)cc1 | -28 | -2 | 27 | -0.86 | . | 81*
CCOC(=O)c1cnc2sc3c(n2c1=O)CCCC3 | -13 | . | -14 | ? | 1 | 100*
c1cn2cc(-c3ccc4c(c3)OCO4)nc2s1 | 79* | -0.29 | . | -0.46 | . | 1
Fc1ccc(CN(Cc2ccccc2)C(c2cccs2)c2nnnn2C2CCCCC2)cc1 (stereo not drawn) | -1 | -1.3 | 29 | -1.8 | -0.062 | 19
CCOc1ccc2nc(/N=C/c3c(C)[nH]n(-c4ccccc4)c3=O)sc2c1 | 1 | 77* | . | 0.74 | 2.6* | 5
C=CCc1ccccc1OCC(O)CN1CCN(Cc2ccc3c(c2)OCO3)CC1 (stereo not drawn) | 20 | 0.18 | 16 | 0.27 | -2.8 | 93*
O=C(CN(C(=O)c1ccc(Cl)cc1)C1CCCCC1)Nc1ccc(Cl)c([N+](=O)[O-])c1 | 57 | 0.56 | -41 | -3.4 | . | 85*
CC(C)(C)c1ccccc1OCCCCN1CCCC1 | 5 | 0.15 | -10 | -0.6 | -0.97 | 99*
CCN(CCCNC(=O)c1c(C)cc(=O)oc1C)c1cccc(C)c1 | 14 | . | -45 | -0.15 | . | 9
CCNC(=O)C(=O)NCCc1ccc(Cl)cc1 | -27 | -0.0068 | -21 | 0.29 | . | -4
Cc1ccc(/C=C/S(=O)(=O)Nc2ccc(C)cc2)cc1 | 11 | -0.66 | -44 | 0.03 | 0.1 | -2
O=C1CC(c2ccccc2)N1c1ccccc1 (stereo not drawn) | -7 | -0.013 | -12 | . | . | -2
CC(C)N1CCc2c(sc(NC(=O)c3nc4ccccc4s3)c2C(N)=O)C1 | 8 | . | -95 | 0.29 | -0.11 | 24
